Test [1] is described as follows: antimalarial activity against Dd2 strain (AID 2302;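 active = growth inhibition above 50% at the single 2 µM test dose, taken to imply half-maximal potency below 2 µM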;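 note: 0% = DMSO untreated growth and 100% = chloroquine plus artemisinin killed control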). Particulars: P. falciparum Dd2 in RBCs, LDH growth readout, 72 h; at 2 µM; active compounds read high.
A short description of test [2]: HepG2 cytotoxicity, primary screen, cytotoxicity control for P. falciparum antimalarial project, cell-based, ATP luminescence (AID 2303;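 active = inhibition above 50%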;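 note: 0% = DMSO wells and 100% = digitonin-killed cells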). As to conditions: HepG2 viability, 24-48 h, at 10 µM, active compounds read high.
The target in test [3] is L-lactate dehydrogenase (Plasmodium falciparum (isolate CDC / Honduras)) (UniProt Q27743). In words: PfLDH activity inhibition – cell lysate, 3D7 strain, counter-screen for P. falciparum growth inhibition project (AID 2304).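 Note: 0% = vehicle and 100% = reference inhibitor.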 Particulars: P. falciparum 3D7 crude extract, LDH APAD/NBT absorbance; at 2 µM; active compounds read high.
Chain of L-lactate dehydrogenase (Plasmodium falciparum (isolate CDC / Honduras)) (Q27743 whole entry, looked up): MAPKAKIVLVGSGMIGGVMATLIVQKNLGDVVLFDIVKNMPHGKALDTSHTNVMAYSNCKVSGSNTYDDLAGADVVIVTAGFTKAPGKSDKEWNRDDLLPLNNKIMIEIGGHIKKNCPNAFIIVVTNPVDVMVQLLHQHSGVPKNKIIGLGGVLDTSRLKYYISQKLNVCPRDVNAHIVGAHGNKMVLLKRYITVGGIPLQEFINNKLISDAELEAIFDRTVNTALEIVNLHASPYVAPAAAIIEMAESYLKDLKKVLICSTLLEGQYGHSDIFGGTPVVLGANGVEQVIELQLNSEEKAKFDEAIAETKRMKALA
The nature of test [4]: inhibition of 3D7 malaria parasite growth – strain 3D7 (AID 2306).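 Note: 0% = DMSO wells and 100% = chloroquine plus artemisinin control wells.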 Particulars: P. falciparum 3D7 erythrocytic growth, LDH absorbance, 72 h; at 2 µM; active compounds read high.
Test [5] concerns the target Calcium-dependent protein kinase 1 (Plasmodium falciparum (isolate 3D7)) (UniProt P62344). In words: PfCDPK1 kinase inhibitors, biochemical, TCAMS library (AID 1159585; cut-off not given, nearly all actives have IC50 up to about 0.98 µM;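 note: inhibitors leave more ATP so luminescence rises with inhibition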). As to conditions: recombinant PfCDPK1, Kinase-Glo ATP depletion luminescence. In general terms: Kinase-Glo measures the ATP left after a reaction by luminescence.
For test [6], the target named is Plasmodium falciparum protein kinase 6 (PK6, PF3D7_1337100) (UniProt Q8IDW1). In words: PfPK6 kinase inhibitors, biochemical, TCAMS library (AID 1159586). Particulars: recombinant PfPK6, Kinase-Glo ATP depletion luminescence.
Chain of Plasmodium falciparum protein kinase 6 (PK6, PF3D7_1337100) (Q8IDW1 1-305): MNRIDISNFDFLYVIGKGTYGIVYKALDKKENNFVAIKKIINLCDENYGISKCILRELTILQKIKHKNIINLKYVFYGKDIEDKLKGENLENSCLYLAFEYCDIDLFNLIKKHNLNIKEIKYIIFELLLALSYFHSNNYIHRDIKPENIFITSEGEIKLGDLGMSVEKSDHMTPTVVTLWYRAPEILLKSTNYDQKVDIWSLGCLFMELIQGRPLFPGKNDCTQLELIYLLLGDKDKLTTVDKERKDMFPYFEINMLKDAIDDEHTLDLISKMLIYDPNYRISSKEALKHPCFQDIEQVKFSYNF
In test [7] the target is Protein kinase 7 (PK7), Plasmodium falciparum 3D7 (PF3D7_0213400) (UniProt Q7YTF7). Nature of the test: inhibition of Plasmodium PK7 catalytic activity – biochemical, TCAMS antimalarial set, Kinase-Glo luminescence (AID 1159587). Particulars: recombinant PfPK7, Kinase-Glo ATP depletion luminescence.
Chain of Protein kinase 7 (PK7), Plasmodium falciparum 3D7 (PF3D7_0213400) (Q7YTF7 1-343): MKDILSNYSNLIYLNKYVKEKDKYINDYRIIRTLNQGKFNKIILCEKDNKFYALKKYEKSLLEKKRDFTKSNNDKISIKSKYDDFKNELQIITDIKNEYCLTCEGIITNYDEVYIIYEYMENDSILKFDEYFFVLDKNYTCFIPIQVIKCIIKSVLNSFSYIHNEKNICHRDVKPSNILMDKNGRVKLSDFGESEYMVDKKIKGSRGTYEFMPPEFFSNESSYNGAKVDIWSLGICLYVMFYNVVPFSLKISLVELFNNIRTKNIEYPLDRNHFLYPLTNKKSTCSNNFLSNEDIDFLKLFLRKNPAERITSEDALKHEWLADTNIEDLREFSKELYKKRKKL
Test [8] concerns the target Calcium-dependent protein kinase 4 (Plasmodium falciparum (isolate 3D7)) (UniProt Q8IBS5). In words: PfCDPK4 kinase inhibitors, biochemical, TCAMS library (AID 1159588; cut-off not given, nearly all actives have IC50 up to about 0.91 µM). Particulars: recombinant PfCDPK4, Kinase-Glo ATP depletion luminescence.

In general, inhibition refers to the change of the read-out against control, counted positive when it falls.

A number with no mark means an inactive call. For part of these data: Measured potencies and affinities stand elsewhere. Activity calls are given as the source filed them. Unless noted, the rule behind the calls is not given here.

Chain of Calcium-dependent protein kinase 1 (Plasmodium falciparum (isolate 3D7)) (P62344 whole entry, looked up): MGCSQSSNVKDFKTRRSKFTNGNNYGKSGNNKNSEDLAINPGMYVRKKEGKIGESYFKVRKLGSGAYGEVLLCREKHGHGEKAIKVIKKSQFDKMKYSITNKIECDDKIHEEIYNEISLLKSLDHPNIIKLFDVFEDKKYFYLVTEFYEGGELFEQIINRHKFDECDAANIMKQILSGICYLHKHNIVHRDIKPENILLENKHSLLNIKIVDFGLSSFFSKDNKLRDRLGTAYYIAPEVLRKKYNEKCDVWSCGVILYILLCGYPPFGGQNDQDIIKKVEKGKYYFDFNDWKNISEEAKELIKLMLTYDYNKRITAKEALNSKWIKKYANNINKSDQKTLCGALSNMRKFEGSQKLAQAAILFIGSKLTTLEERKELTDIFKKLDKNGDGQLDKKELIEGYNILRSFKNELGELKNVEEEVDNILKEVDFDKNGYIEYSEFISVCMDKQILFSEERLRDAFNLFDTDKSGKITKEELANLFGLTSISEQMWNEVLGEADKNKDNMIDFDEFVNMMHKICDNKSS
Chain of Calcium-dependent protein kinase 4 (Plasmodium falciparum (isolate 3D7)) (Q8IBS5 whole entry, looked up): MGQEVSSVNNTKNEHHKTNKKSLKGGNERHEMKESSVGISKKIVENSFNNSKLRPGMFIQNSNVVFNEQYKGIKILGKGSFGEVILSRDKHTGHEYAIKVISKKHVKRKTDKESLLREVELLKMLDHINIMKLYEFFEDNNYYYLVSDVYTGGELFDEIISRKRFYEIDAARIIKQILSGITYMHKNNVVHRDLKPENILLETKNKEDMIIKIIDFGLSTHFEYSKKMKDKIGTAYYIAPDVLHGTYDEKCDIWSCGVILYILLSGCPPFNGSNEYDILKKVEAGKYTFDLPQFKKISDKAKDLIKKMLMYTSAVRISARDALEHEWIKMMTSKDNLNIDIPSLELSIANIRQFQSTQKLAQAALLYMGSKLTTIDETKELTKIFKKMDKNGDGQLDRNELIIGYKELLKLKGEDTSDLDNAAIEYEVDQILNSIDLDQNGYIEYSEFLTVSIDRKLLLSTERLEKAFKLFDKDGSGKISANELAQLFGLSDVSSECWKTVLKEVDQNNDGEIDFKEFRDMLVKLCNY

Take `Cc1cc(C(=O)NCc2ccc(-c3c(C)noc3C)cc2)n(-c2ccccc2)n1`: the results for the growth inhibition in test [1] and in test [4] were 90% (active) and 92% (active), respectively. The inhibition is 4% in test [2] and 3% in test [3]. The result in test [5], in test [6], in test [7] and in test [8] was inactive.

Regarding `CC1(C)N=C(N)N=C(N)N1OCCNCc1ccc(Cl)cc1`, the growth inhibition is -2% in test [1] and 95% (active) in test [4]. In addition, the inhibition was 5% in test [2] and -5% in test [3]. For the same compound, the outcome in test [5], in test [6], in test [7] and in test [8] was inactive.

For the compound `COc1ccc(CNC2CCN(C)CC2)cc1-c1ccc(S(=O)(=O)NC2CCC2)c(F)c1`, the growth inhibition in test [1] was 97% (active); in test [4], 101% (active). The inhibition in test [2] was 96% (active); in test [3] it was 7%. In addition, the result in test [5], in test [6], in test [7] and in test [8] was inactive.

On to `O=C1C(c2ccccc2)=C(Nc2cccc(OC(F)(F)C(F)F)c2)c2ccccc21`, for which the growth inhibition in test [1] and in test [4] was 96% (active) in each case. Besides, the values for the inhibition in test [2] and in test [3] were -5% and 0%, respectively. Also, the result in test [5], in test [6], in test [7] and in test [8] was inactive.

For `O=C(NCc1ccc(Cl)c(Cl)c1)c1ccc(C2CCN(Cc3ccc4nc[nH]c4c3)CC2)cc1`, the growth inhibition in test [1] is 31%; in test [4] it was 100% (active). Besides, the inhibition in test [2] is 1%; in test [3], -1%. The outcome in test [5], in test [6], in test [7] and in test [8] was inactive.

`Cc1ccc(O)cc1Nc1ccnc2cc(-c3ccccc3)ccc12`: the values for the growth inhibition in test [1] and in test [4] were 99% (active) and 100% (active), respectively. The values for the inhibition in test [2] and in test [3] were 45% and -2%, respectively. Also, the result in test [5], in test [6], in test [7] and in test [8] was inactive.

As to `Cc1cc2nc(-c3ccc(C(=O)NCc4ccc(C(C)(C)C)cc4)cc3)[nH]c2cc1C`, the growth inhibition is 59% (active) in test [1] and 101% (active) in test [4]. For the same compound, the inhibition was 3% in test [2] and -3% in test [3]. Besides, the outcome in test [5], in test [6], in test [7] and in test [8] was inactive.

In the case of `Cn1cncc1-c1ccc2ncnc(Nc3ccc(OCc4ccccc4)cc3)c2c1`, the growth inhibition was 99% (active) in test [1] and 101% (active) in test [4]. Further, the inhibition in test [2] is 4%; in test [3], 1%. In addition, the result in test [5], in test [6], in test [7] and in test [8] was inactive.

With `O=C(NC1CCN(CC2(c3ccccc3)CCCC2)CC1)c1[nH]ncc1Cl`, the growth inhibition is 87% (active) in test [1] and 83% (active) in test [4]. Further, the inhibition is -3% in test [2] and 5% in test [3]. The result in test [5], in test [6], in test [7] and in test [8] was inactive.

Turning to `CC(=O)N1N=C(c2ccc(F)cc2)Sc2c1nc(-c1ccccc1)n2C(C)=O`, the growth inhibition in test [1] was 67% (active); in test [4], 99% (active). For the same compound, the inhibition was -11% in test [2] and -1% in test [3]. Besides, the outcome in test [5], in test [6], in test [7] and in test [8] was inactive.

As to `O=C(Nc1ccc(N2CCNCC2)nc1)c1oc(-c2ccccc2)nc1C(F)(F)F`, the figures for the growth inhibition in test [1] and in test [4] were 62% (active) and 100% (active), respectively. The inhibition in test [2] is 7%; in test [3] it was 0%. Besides, the result in test [5], in test [6], in test [7] and in test [8] was inactive.

Regarding `CC(=O)Nc1cccc(C(=O)Nc2cccc(-c3cccc(-c4nc5ccc(F)cc5[nH]4)c3)c2)c1`, the growth inhibition in test [1] is 44%; in test [4], 101% (active). Besides, the inhibition in test [2] was 51% (active); in test [3], -5%. For the same compound, the result in test [5], in test [6], in test [7] and in test [8] was inactive.

With `Cc1ccc(C(c2nnnn2C2CCCC2)N(Cc2ccco2)Cc2ccccc2Cl)cc1` (stereo not drawn), the growth inhibition in test [1] was 78% (active); in test [4], 85% (active). The values for the inhibition in test [2] and in test [3] were 8% and -2%, respectively. Further, the outcome in test [5], in test [6], in test [7] and in test [8] was inactive.

For the compound `O=C(Nc1cccc(CN2CCCN(Cc3ccc4c(c3)OCO4)CC2)c1)c1ccc(Cl)c(Cl)c1`, the growth inhibition in test [1] was 10%; in test [4], 92% (active). For the same compound, the inhibition was 34% in test [2] and -2% in test [3]. For the same compound, the outcome in test [5], in test [6], in test [7] and in test [8] was inactive.

Take `CC(Oc1ccc(NC(=O)c2cccs2)cc1)C(=O)c1ccc(Cl)cc1` (stereo not drawn): the growth inhibition was 83% (active) in test [1] and 92% (active) in test [4]. In addition, the inhibition in test [2] was -1%; in test [3] it was 1%. Besides, the result in test [5], in test [6], in test [7] and in test [8] was inactive.

Regarding `CC(C)(Cc1ccc(Cl)cc1)NCCCCCCNCCc1ccc(O)c(O)c1`, the values for the growth inhibition in test [1] and in test [4] were -7% and 90% (active), respectively. Moreover, the figures for the inhibition in test [2] and in test [3] were 45% and -8%, respectively. Moreover, the result in test [5], in test [6], in test [7] and in test [8] was inactive.

Consider `Cc1cc(NC(=O)Nc2ccc(C(C)(C)C)cc2)c2ccccc2n1`, for which the growth inhibition in test [1] is 57% (active); in test [4], 101% (active). The inhibition was -3% in test [2] and 5% in test [3]. Besides, the result in test [5], in test [6], in test [7] and in test [8] was inactive.

For `CC(C)(C(=O)Nc1ccc(C2CCC(NCC3CC3)CC2)c(Cl)c1)c1cccc(OC(F)F)c1` (stereo not drawn), the growth inhibition is 23% in test [1] and 99% (active) in test [4]. The results for the inhibition in test [2] and in test [3] were 34% and -4%, respectively. Besides, the outcome in test [5], in test [6], in test [7] and in test [8] was inactive.

With `COc1ccc(NC(=O)CCNc2cc(C)nc(Nc3ccccc3)n2)cc1`, the growth inhibition in test [1] was 15%; in test [4], 92% (active). The inhibition in test [2] was -9%; in test [3] it was -2%. In addition, the outcome in test [5], in test [6], in test [7] and in test [8] was inactive.

For `Cn1cnc2c(SCc3ccccc3OCc3ccccc3)ncnc21`, the growth inhibition in test [1] was 34%; in test [4], 86% (active). Further, the inhibition was 6% in test [2] and -3% in test [3]. In addition, the result in test [5], in test [6], in test [7] and in test [8] was inactive.

Turning to `CCCNC(=O)c1ccnc(-c2ccc(CNC3Cc4ccccc4C3)cc2)c1`, the values for the growth inhibition in test [1] and in test [4] were 21% and 92% (active), respectively. For the same compound, the values for the inhibition in test [2] and in test [3] were 24% and -3%, respectively. Further, the outcome in test [5], in test [6], in test [7] and in test [8] was inactive.
